# The whole screen tested about 3,300 compounds, of which about 50 (2%) were called active. Not all results are given here. Entries with a potency or affinity are not part of this list. Unmarked numbers belong to inactive results.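 How the source made its calls: active means concentration giving half-maximal inhibition at or below 20 micromolar; inactive means half-maximal concentration above 20 micromolar, or not dose tested.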
# Experiment: cytotoxicity toward Jurkat T cells, primary screen, cell-based, Jurkat E6.1, NIH starter set (AID 364);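 further: 100% = cells treated with 4 µM doxorubicin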
# Conditions: Jurkat E6.1 viability, ATP luminescence, 48 h; at 4 µM; hits give high values
row,SMILES,inhibition [%]
1,c1ccc(OCc2nn3c(-c4cccnc4)nnc3s2)cc1,-5.4
2,CN(Cc1ccccc1)c1ncnc2ccc(Br)cc12,7.2
3,c1ccc(N2CCN(c3nc(NCc4ccco4)c4ccccc4n3)CC2)cc1,2.5
4,Clc1ccc(-n2ncc3c(NCc4cccs4)ncnc32)cc1,18.1
5,Clc1ccc(-n2ncc3c(NCc4ccccn4)ncnc32)cc1,5.5
6,Oc1ccccc1-c1nc(NCc2ccco2)c2ccccc2n1,-6.1
7,CCN(CC)CCCn1c(C)cc2c(c1=O)C(c1ccc(OC)c(OC)c1OC)C(C#N)=C(N)O2 (centres undefined),1.4
8,CCCOc1cccc(C2/C(=C(/O)c3ccccc3)C(=O)C(=O)N2CCN(C)C)c1 (centres undefined),2.5
9,O=C(c1coc(=O)c(Br)c1)N1CCOCC1,7.3
10,COc1cccc(-c2nc(N3CCCCC3C)c3ccccc3n2)c1O (centres undefined),-2
11,Cc1nc(NS(=O)(=O)c2ccccc2)sc1NC(=O)OCCN(C)C,9.6
12,COC(=O)C1=C(N)Oc2cc(C)oc(=O)c2C1c1ccncc1 (centres undefined),-9.1
13,O=C(O)CCc1nn2cc(-c3ccccc3)nc2[nH]c1=O,-5.8
14,Cc1cc(C)n(CC(=O)c2ccccc2)c(=O)c1C#N,-17.6
15,O=c1[nH]c2sc3c(c2c(=O)n1Cc1ccccc1)CCC3,1.3
16,COc1cccc(C2=CC(c3ccc(N(C)C)cc3)n3nnnc3N2)c1 (centres undefined),-9.6
17,COc1ccc(C2=CC(c3cccc(OC)c3)n3nnnc3N2)cc1 (centres undefined),-8.6
18,Cc1nc(SC2C=CS(=O)(=O)C2)n[nH]1 (centres undefined),-8.6
19,CCCCNC1=C(Br)C(=O)CC(C)(C)C1,-3.7
20,Cn1c(Cn2cnc3ccccc32)nc2ccccc21,2.8
21,CC(C(=O)N1CCOCC1)N1C(=O)c2ccccc2C1=O (centres undefined),-0.7
22,O=c1c(C=NCCCn2ccnc2)c(-c2ccccc2)[nH]n1-c1nc2ccccc2s1,-4.4
23,OCCNc1ncnc2c1c(-c1ccccc1)c(-c1ccccc1)n2Cc1ccco1,11.5
24,CCCOc1cccc(CN2CCCCC2c2cccnc2)c1 (centres undefined),0.8
25,CNC(=O)C1CC(=O)N(Cc2ccccc2)C(=Nc2ccc(OC)cc2)S1 (centres undefined),-6.1

row,SMILES,inhibition [%]
1,CCCCOC(=O)Nc1ccc(S(=O)(=O)Nc2nc(C)cc(C)n2)cc1,6.7
2,CCOc1ccc2nc(SCC(=O)Nc3ncccn3)[nH]c2c1,-1.3
3,CCCCOC(=O)CCc1nc2ccccc2[nH]1,0.2
4,COCCNc1oc(-c2ccc(Cl)cc2)nc1C#N,2.9
5,CCN(CC)CCCN1C(=O)C(=O)/C(=C(/O)c2ccc(C)cc2)C1c1ccccn1 (centres undefined),-5.6
6,CCCNc1ncnc2c1cnn2-c1ccc(OC)cc1,-3.3
7,CCOc1ccc(CC2CC(=O)NC2=O)cc1 (centres undefined),-9.7
8,Cc1cn([C@H]2C=C[C@@H](CO)O2)c(=O)[nH]c1=O,-6.6
9,Cc1cn([C@H]2C[C@H](N=[N+]=[N-])[C@@H](CO)O2)c(=O)[nH]c1=O,0.1
10,Cn1cc(C(=O)NCN2CCCCC2)c2ccccc21,-0.4
11,CC(C)c1nc(NCC2CCCO2)c(C#N)c2c1COC(C)(C)C2 (centres undefined),9.3
12,Nc1nnnn1/N=C/c1ccco1,8
13,CCc1nc(N2CCCC2)c(C#N)c2c1CCCC2,2.4
14,COc1ccc(Nc2oc(-c3cccs3)nc2C#N)cc1,9.1
15,O=C1CCCN1c1ccc(S(=O)(=O)NCc2ccco2)cc1,7.4
16,COc1ccc(N2CC(=O)N(c3ccc(OC)c(OC)c3)CC2=O)cc1OC,-0.2
17,NC(=O)c1cc(-c2ccccc2)nc(Oc2ccccc2)n1,16.2
18,CC(C)Oc1ccc(/C(O)=C2/C(=O)C(=O)N(CCN3CCOCC3)C2c2ccccc2)cc1 (centres undefined),-8.3
19,CCOc1cc(CN2CCOCC2)cc(C(C)=O)c1,3.2
20,Cn1c(N)c(C#N)c(C#N)c1-c1ccccc1,-0.9
21,CCCCCOC(=O)Cc1c(C)nc(-c2ccccc2)[nH]c1=O,3.9
22,COc1ccc(C(=O)CCN2CCCCCC2)cc1,-4.7
23,COc1ccc(C(O)C(CN2CCOCC2)c2ccccc2)cc1 (centres undefined),-2.1
24,CCCCCCSC1=C(C#N)C(c2ccccc2)CC(=O)N1 (centres undefined),-7
25,C=C(C)CSC1=C(C#N)C(c2ccsc2)CC(=O)N1 (centres undefined),8.6

row,SMILES,inhibition [%]
1,CN1C2C=C3C(C#N)=C(N)C(C#N)(C#N)[C@@H](c4ccc(Cl)cc4)[C@@H]3C1CC2 (some centres undefined),1.6
2,CCOc1cccc(C2C(C#N)=C(N)Oc3cc(C)oc(=O)c32)c1OCC (centres undefined),-9.9
3,O=C(NCc1cccnc1)NC(C(F)(F)F)C(F)(F)F,-8.9
4,CC(NC(=O)Nc1nccs1)(C(F)(F)F)C(F)(F)F,-6.2
5,CCSc1nnc(NC(=O)NC(CC)(C(F)(F)F)C(F)(F)F)s1,-11.5
6,CCC(NC(=O)Nc1nccs1)(C(F)(F)F)C(F)(F)F,-5
7,O=C(NCC(F)(F)F)Nc1nnc(C(F)(F)F)s1,-6.7
8,COCCCn1c(C)nc2c(c1=O)c1nc3ccccc3nc1n2CCc1ccccc1,4.1
9,CC1CCCCN1C(=O)C12CCC(C)(/C(=N/O)C1)C2(C)C (centres undefined),-9.3
10,CCOC(=O)C1=C(N)c2ccccc2CC1C(C)C (centres undefined),7
11,COc1cccc(C2C(C#N)=C(N)Oc3cc(C)[nH]c(=O)c32)c1OC (centres undefined),7.3
12,COc1cc(C2C(C#N)=C(N)Oc3cc(C)n(CCN4CCOCC4)c(=O)c32)cc(OC)c1OC (centres undefined),-2.9
13,COc1ccc(-c2cc3nc4n(c(=O)c3s2)CCOC4)cc1,4.7
14,COc1cc(NC(=O)NC(C)(C(F)(F)F)C(F)(F)F)cc(OC)c1OC,-6.8
15,OCCOCCNc1ncnc2c1cnn2-c1ccc(Cl)cc1,3.8
16,CN1CCN(c2c3c(c(C#N)c4nc5ccccc5n24)CCCC3)CC1,4.7
17,CCOC(=O)C1Cc2c([nH]c3ccccc23)C(C)N1 (centres undefined),-10.3
18,Cc1cc(NC(CC(C)C)C(=O)O)nc(Cc2ccccc2)n1 (centres undefined),0.4
19,CC1(C2(O)CC(c3ccccc3)ON2)CCCCC1 (centres undefined),13.9
20,CC1CN(C2CCN(S(=O)(=O)c3ccccc3)CC2)CC(C)O1 (centres undefined),7.8
21,C(=N\n1cnnc1)/c1ccccn1,-0.2
22,CCOC(=O)CC(=O)CSc1nc(N)c(C#N)c(-c2ccc(Cl)cc2)c1C#N,9.6
23,Cc1cc(-c2cc(-c3ccc(Cl)cc3)nc(N)c2C#N)co1,7.7
24,CC(=O)c1c(OCC(=O)O)ccc2c(C)cc(=O)oc12,6.9
25,c1ccc2c(c1)[nH]c1c(N3CCSCC3)ncnc12,29.6

row,SMILES,inhibition [%]
1,c1ccc(CN2CCN(c3ncnc4c3[nH]c3ccccc34)CC2)cc1,28.5
2,Cc1cc(=O)oc(C)c1C(=O)N1CCN(C)CC1,-1
3,CN(C)CCCN1C(=O)C(O)=C(C(=O)c2cc3ccccc3o2)C1c1ccccc1 (centres undefined),0
4,Nc1ccc2oc3ncccc3c(=O)c2c1,-1.7
5,CC(C)Oc1ccc(/C(O)=C2/C(=O)C(=O)N(CCN(C)C)C2c2ccco2)cc1 (centres undefined),5.7
6,COc1ccc2[nH]c3c(N4CCN(Cc5ccc6c(c5)OCO6)CC4)ncnc3c2c1,-0.5
7,Fc1ccc2[nH]c3c(N4CCN(c5ccccc5)CC4)ncnc3c2c1,28.7
8,COc1cccc(N2CCN(c3ncnc4c3[nH]c3ccccc34)CC2C)c1 (centres undefined),22.3
9,Cc1ccc2[nH]c3c(N4CCN(Cc5ccc6c(c5)OCO6)CC4)ncnc3c2c1,18.7
10,N#CCCSCc1ccc(OCC(=O)O)cc1,-5.7
11,CCn1cc(C(=O)NCc2ccco2)c(=O)c2cc(F)c(N3CCN(C(=O)c4ccco4)CC3)cc21,7.2
12,Cc1cc(C)n(C(=O)CNC(=O)c2cccs2)n1,2.3
13,CCN(CC)C(=O)CSC1=C(C#N)C(c2ccco2)C(C(=O)OCCOC)=C(C)N1 (centres undefined),-2.1
14,CCc1ccc(NC(=O)CSC2=C(C#N)C(c3ccco3)C3=C(CCCC3=O)N2)cc1 (centres undefined),3.5
15,Cc1ccc(NC(=O)CSC2=C(C#N)C(c3ccco3)C3=C(CCCC3=O)N2)cc1 (centres undefined),6.6
16,N#CC1=C(SCc2ccccc2)NC2=C(C(=O)CCC2)C1c1ccc2c(c1)OCO2 (centres undefined),13.1
17,COCCOC(=O)C1=C(C)NC(SCC(=O)NC(C)(C)C)=C(C#N)C1c1ccco1 (centres undefined),9.1
18,COc1ccccc1NC(=O)C1=C(C)NC(SCC(=O)c2ccc(C)cc2)=C(C#N)C1c1ccco1 (centres undefined),-6.6
19,CCCCc1ccc(NC(=O)CSC2=C(C#N)C(c3ccco3)C3=C(CCCC3=O)N2)cc1 (centres undefined),-2.5
20,CCc1ccccc1NC(=O)CSC1=C(C#N)C(c2ccc(O)c(OC)c2)C2=C(CCCC2=O)N1 (centres undefined),-3.3
21,Cc1cc(CCC(=O)O)c(C)cc1CCC(=O)O,-4.4
22,NS(=O)(=O)c1ccc(-c2ccc(C=NC3CCS(=O)(=O)C3)o2)cc1 (centres undefined),10.2
23,O=C(C1CCCCC1)N1CCCn2c1nc1ccccc12,1.8
24,O=C1C2CC=C(Cl)CC2C(=O)N1CNc1ccccn1 (centres undefined),-4.2

# Reference: PubChem BioAssay AID364 (The Scripps Research Institute Molecular Screening Center, 2006)
